Several values for one entry are separate records, joined by “and”; a condition that tells them apart may be missing. Identical values can stand only once. Inconclusive results are not listed. The source holds several records for some structures; these can differ, active in one and inactive in another. Activity calls are given as the source filed them. Unless noted, calls follow the shape of the full dose curve.
Legend:
[1] = Nuclear factor erythroid 2-related factor 2/antioxidant responsive element (Nrf2/ARE) small molecule agonists: qHTS cell viability counter screen in human keratinocytes (AID 1919968; active = well fitted curve in the direction sought with a large enough effect in the repeat runs; an effect the other way counts as inactive or inconclusive; also: nearly all actives have a fitted effect of over 55% in size)
How it was run: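 In human HaCaT keratinocytes stably expressing an ARE-driven luciferase, compound exposure lasted 23 h at 37 C under 5% CO2. Viable cells are quantified with a protease-based fluorogenic reagent (CellTiter-Fluor) read 1 h after addition.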

[2] = Nuclear factor erythroid 2-related factor 2/antioxidant responsive element (Nrf2/ARE) small molecule agonists: luciferase reporter gene qHTS assay in human keratinocytes (AID 1919969); also: nearly all actives have a fitted effect of over 35% in size; also: potency is read from the fitted curve at half-maximal effect
[3] = target: Gonadotropin-releasing hormone receptor (Homo sapiens) (UniProt P30968); experiment: Human gonadotropin-releasing hormone receptor (GnRHR) small molecule agonists, calcium flux assay in GnRHR-HEK293 cells (AID 1920063); also: nearly all actives have a fitted effect of over 35% in size; also: potency is read from the fitted curve at half-maximal effect
Gonadotropin-releasing hormone receptor (Homo sapiens), sequence (P30968 whole entry, looked up): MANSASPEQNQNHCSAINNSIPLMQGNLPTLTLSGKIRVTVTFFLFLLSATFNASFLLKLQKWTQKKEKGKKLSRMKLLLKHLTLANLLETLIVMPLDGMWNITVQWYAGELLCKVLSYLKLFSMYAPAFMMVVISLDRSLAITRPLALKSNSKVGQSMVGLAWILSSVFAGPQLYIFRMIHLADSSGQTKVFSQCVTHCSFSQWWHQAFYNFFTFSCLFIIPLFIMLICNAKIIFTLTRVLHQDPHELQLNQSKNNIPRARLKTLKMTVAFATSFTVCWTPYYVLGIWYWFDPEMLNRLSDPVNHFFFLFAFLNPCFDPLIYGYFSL
How it was run: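 Intracellular calcium rise is the read-out: engineered human GnRHR HEK293 cells, dye-loaded, are exposed to DMSO-dissolved compounds and fluorescence at Ex/Em 480/540 is tracked for 3 min.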

[4] = target: KiSS-1 receptor (Homo sapiens) (UniProt Q969F8); experiment: Human kisspeptin (KISS1R) small molecule agonists, calcium flux assay in KISS1R-HEK293 cells (AID 1920064; active = well fitted curve in the direction sought with a large enough effect in the repeat runs; an effect the other way counts as inactive or inconclusive; also: potency is read from the fitted curve at half-maximal effect)
KiSS-1 receptor (Homo sapiens), sequence (Q969F8 whole entry, looked up): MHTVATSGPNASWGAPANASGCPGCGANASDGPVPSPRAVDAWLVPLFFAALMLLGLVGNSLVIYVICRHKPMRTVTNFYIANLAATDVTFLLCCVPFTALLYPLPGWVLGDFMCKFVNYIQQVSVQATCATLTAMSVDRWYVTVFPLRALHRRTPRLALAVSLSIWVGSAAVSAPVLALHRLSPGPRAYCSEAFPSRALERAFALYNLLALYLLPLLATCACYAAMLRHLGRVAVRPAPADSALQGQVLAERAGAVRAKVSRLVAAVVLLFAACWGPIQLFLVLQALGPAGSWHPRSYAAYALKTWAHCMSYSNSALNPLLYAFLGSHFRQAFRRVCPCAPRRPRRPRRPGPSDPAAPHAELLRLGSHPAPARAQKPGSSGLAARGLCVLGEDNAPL
How it was run: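 Concentration-response testing used 15 concentrations in triplicate on human KISS1R-expressing HEK293 cells. Calcium-dependent fluorescence (Ex/Em 480/540) was followed kinetically for 3 min after compound transfer.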

[5] = G protein-coupled receptor (GPCR) small molecule agonists, calcium flux assay: HEK293 wild type cell line counter screen (AID 1920065); also: potency is read from the fitted curve at half-maximal effect
How it was run: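 Fluorescence intensity signals activation. After overnight (18 h) culture and a 1 h calcium dye load at 37 C, compounds are added by pin tool and the plate read at 480/540 nm for 3 min in 1 s steps.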

[6] = p53 small molecule agonists, cell-based qHTS assay with human liver microsomes (AID 1963577)
How it was run: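 p53RE-bla cells, 4,000/well, compound added after 5 h, with human liver microsomes 0.5 mg/mL and NADPH 0.5 mg/mL final; 16 h at 37 C, then LiveBLAzer 2 h RT, fluorescence.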

[7] = p53 small molecule agonists, cell-based qHTS assay with rat liver microsomes (AID 1963578)
How it was run: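 p53RE-bla cells, 4,000/well, pre-incubated 5 h, then given compounds plus rat liver microsomes (0.5 mg/mL final) and NADPH (0.5 mg/mL final). Incubation 16 h at 37 C; beta-lactamase reporter read by LiveBLAzer fluorescence after 2 h at room temperature.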

[8] = p53 small molecule agonists, cell-based qHTS assay with human liver microsomes: qHTS cell viability counter screen (AID 1963579); also: nearly all actives have a fitted effect of over 45% in size; also: potency is read from the fitted curve at half-maximal effect
How it was run: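 p53RE-bla cells, 4,000/well, dosed 5 hours after plating, with human liver microsomes (0.5 mg/mL final) plus NADPH (0.5 mg/mL final), 16 hours at 37 C. Viability read as CellTiter-Glo luminescence after 30 min at room temperature.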

[9] = p53 small molecule agonists, cell-based qHTS assay with rat liver microsomes: qHTS cell viability counter screen (AID 1963580); also: nearly all actives have a fitted effect of over 45% in size; also: potency is read from the fitted curve at half-maximal effect
How it was run: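 After the beta-lactamase ratio was read, CellTiter-Glo was added to the same wells and luminescence measured at 30 min; cells had been treated 16 h at 37 C with compounds, rat liver microsomes and NADPH (0.5 mg/mL final each).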

[10] = p53 small molecule agonists, cell-based qHTS assay: qHTS cell viability counter screen (AID 1963581); also: nearly all actives have a fitted effect of over 45% in size; also: potency is read from the fitted curve at half-maximal effect
How it was run: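 Luminescence from CellTiter-Glo, reflecting ATP content, serves as the cytotoxicity measure; it is taken after the 2 h reporter substrate step in HCT-116 p53RE-bla cells dosed for 16 h at 37 C.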

[11] = target: 5-hydroxytryptamine receptor 2A (Homo sapiens) (UniProt P28223); experiment: 5-hydroxytryptamine receptor 2A (HTR2A) small molecule antagonists, cell-based qHTS assay (AID 1963586); also: nearly all actives have a fitted effect of over 45% in size
5-hydroxytryptamine receptor 2A (Homo sapiens), sequence (P28223 whole entry, looked up): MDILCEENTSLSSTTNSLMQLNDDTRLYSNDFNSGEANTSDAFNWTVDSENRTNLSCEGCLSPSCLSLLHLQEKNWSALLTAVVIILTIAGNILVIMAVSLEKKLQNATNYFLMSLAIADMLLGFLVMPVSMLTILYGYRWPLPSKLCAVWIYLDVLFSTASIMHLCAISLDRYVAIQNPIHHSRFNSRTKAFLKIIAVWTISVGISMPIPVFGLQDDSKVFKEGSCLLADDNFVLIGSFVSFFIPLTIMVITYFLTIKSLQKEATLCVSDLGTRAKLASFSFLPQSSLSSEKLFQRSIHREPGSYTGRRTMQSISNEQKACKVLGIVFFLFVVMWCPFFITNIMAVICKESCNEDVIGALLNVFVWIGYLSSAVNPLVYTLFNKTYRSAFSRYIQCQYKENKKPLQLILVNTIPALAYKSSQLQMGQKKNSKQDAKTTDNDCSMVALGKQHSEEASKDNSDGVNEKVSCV
How it was run: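 CHO cells stably expressing human HTR2A were plated for 18 h at 37 C, then loaded with calcium dye for 1 h. Compounds were preincubated 5 min at room temperature before DOI (4 nM solution) was added. Kinetic fluorescence was read for 3 min.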

[12] = target: 5-hydroxytryptamine receptor 2A (Homo sapiens) (UniProt P28223); experiment: 5-hydroxytryptamine receptor 2A (HTR2A) small molecule agonists, cell-based qHTS assay (AID 1963587); also: nearly all actives have a fitted effect of over 30% in size; also: potency is read from the fitted curve at half-maximal effect
How it was run: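 CHO cells stably expressing human HTR2A, plated 18 h, loaded with calcium dye 1 h at 37 C. Agonist mode: compounds added and intracellular calcium fluorescence recorded kinetically for 2 min at 1 sec intervals.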

[13] = target: Muscarinic acetylcholine receptor M1 (Homo sapiens) (UniProt P11229); experiment: Cholinergic receptor muscarinic 1 (CHRM1) small molecule agonists, cell-based qHTS assay (AID 1963589); also: nearly all actives have a fitted effect of over 35% in size; also: potency is read from the fitted curve at half-maximal effect
Muscarinic acetylcholine receptor M1 (Homo sapiens), sequence (P11229 whole entry, looked up): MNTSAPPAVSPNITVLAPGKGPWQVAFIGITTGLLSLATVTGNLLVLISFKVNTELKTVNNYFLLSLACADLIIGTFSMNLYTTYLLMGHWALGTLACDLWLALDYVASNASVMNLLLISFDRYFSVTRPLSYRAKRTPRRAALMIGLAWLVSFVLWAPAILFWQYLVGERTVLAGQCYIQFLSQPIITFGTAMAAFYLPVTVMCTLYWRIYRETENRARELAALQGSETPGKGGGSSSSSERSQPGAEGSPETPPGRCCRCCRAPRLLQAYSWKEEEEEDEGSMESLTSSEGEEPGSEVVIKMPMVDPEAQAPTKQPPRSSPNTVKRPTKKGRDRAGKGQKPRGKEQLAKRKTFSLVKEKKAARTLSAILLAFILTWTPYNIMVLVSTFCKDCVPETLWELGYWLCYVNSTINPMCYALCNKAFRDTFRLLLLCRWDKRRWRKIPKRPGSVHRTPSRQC
How it was run: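 Fluorescent calcium dye reports M1 activation in stably transfected CHO cells. Compounds, 15 concentrations, added after 1 h dye loading at 37 C; kinetic reading at 1 sec intervals.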

[14] = target: D(2) dopamine receptor (Homo sapiens) (UniProt P14416); experiment: Dopamine D2 receptor (DRD2) small molecule antagonists, cell-based qHTS assay (AID 1963595; active = well fitted inhibition curve with a large enough effect in the signal ratio in the repeat runs, with a control signal flat; the % refers to the signal ratio; also: potency is read from the fitted curve at half-maximal effect)
D(2) dopamine receptor (Homo sapiens), sequence (P14416 whole entry, looked up): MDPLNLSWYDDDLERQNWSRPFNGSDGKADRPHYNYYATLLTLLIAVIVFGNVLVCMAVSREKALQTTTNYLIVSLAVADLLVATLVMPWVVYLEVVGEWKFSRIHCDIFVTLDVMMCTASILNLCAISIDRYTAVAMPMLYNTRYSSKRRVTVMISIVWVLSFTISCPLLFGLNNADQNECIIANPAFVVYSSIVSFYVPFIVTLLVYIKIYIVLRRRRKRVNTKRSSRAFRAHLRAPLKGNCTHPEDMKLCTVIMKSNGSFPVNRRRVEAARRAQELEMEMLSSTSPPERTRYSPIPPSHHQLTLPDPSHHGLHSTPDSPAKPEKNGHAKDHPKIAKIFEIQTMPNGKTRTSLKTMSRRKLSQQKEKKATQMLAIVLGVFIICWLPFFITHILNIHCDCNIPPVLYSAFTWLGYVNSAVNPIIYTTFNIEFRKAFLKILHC
How it was run: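 Cells were plated and grown for 24 h at 37 °C. Ro20-1724 (0.1 mM final) went in first, then compound for 10 min. NKH477 (200 nM) with quinpirole (12 nM) followed for 30 min at RT, then HTRF detection reagents for 1 h.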

[15] = cAMP Responsive Elements (CRE) small molecule agonists, cell-based qHTS assay (AID 1963590)
How it was run: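 Compound exposure lasted 3 h at 37 C/5% CO2 in CRE-bla HEK 293T cells grown in assay medium with 10% dialyzed FBS and 25 mM HEPES. Reporter signal came from LiveBLAzer B/G FRET substrate, 2 h, room temperature.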

[16] = cAMP Responsive Elements (CRE) small molecule antagonists, cell-based qHTS assay (AID 1963591; active = well fitted inhibition curve with a large enough effect in the signal ratio in the repeat runs, not every such curve was filed as active; the % refers to the signal ratio)
How it was run: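 Stimulation used NKH477 at a final 0.25 uM for 3 h in compound-treated CRE-bla HEK293T cells, seeded 18 h beforehand. Reporter activity was measured with LiveBLAzer B/G FRET substrate after 2 h at room temperature.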

[17] = target: Beta-2 adrenergic receptor (Homo sapiens) (UniProt P07550); experiment: Adrenergic beta2 receptor (ADRB2) small molecule agonists, cell-based qHTS assay (AID 1963593);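 also: CHO cells stably overexpressing human ADRB2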
Beta-2 adrenergic receptor (Homo sapiens), sequence (P07550 whole entry, looked up): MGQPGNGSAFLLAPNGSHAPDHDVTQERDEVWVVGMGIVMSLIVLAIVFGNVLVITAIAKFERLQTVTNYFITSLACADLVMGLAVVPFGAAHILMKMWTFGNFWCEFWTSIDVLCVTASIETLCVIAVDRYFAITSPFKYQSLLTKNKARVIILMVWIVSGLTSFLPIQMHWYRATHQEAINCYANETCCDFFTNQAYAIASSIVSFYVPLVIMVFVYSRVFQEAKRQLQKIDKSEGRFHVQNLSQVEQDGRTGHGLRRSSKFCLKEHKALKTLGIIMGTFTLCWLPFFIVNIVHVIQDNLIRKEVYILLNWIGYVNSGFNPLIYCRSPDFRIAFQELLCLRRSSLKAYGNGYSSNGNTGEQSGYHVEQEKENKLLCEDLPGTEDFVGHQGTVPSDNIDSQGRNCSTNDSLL
How it was run: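 CHO cells stably over-expressing ADRB2 were plated overnight at 37C, then dosed with compounds plus a stimulation mix containing 100uM IBMX and 25uM Ro-20-1724 for 0.5hr at room temperature. cAMP was measured by HTRF competition, 1hr.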

[18] = target: Beta-2 adrenergic receptor (Homo sapiens) (UniProt P07550); experiment: Adrenergic beta2 receptor (ADRB2) small molecule antagonists, cell-based qHTS assay (AID 1963592); also: series mostly up to about 92 µM; nearly all actives have a fitted effect of over 50% in size
How it was run: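 Assay format: CHO-ADRB2 cells, 18-20hr seeding at 37C/5% CO2, then compound plus 1nM isoproterenol agonist mix for 0.5hr RT. Homogeneous time-resolved fluorescence cAMP detection after 1hr, expressed as 665/615 nm ratio.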

[19] = p53 small molecule agonists, cell-based qHTS assay (AID 1963582; active = well fitted activation curve with a large enough effect in the signal ratio in the repeat runs, not every such curve was filed as active; the % refers to the signal ratio)
How it was run: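 After plating, p53RE-bla cells sat 5 h in the incubator; compounds or DMSO vehicle were pinned in; a 16 h incubation at 37 C followed; FRET substrate was added and, 2 h later at RT, fluorescence was measured.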

[20] = target: D(2) dopamine receptor (Homo sapiens) (UniProt P14416); experiment: Dopamine D2 receptor (DRD2) small molecule agonists, cell-based qHTS assay (AID 1963594); also: nearly all actives have a fitted effect of over 35% in size
How it was run: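 HEK293 cells stably expressing human DRD2, pre-treated with PDE inhibitor Ro20-1724 (0.1 mM final) and compound 10 min at room temperature, then stimulated with NKH477 (200nM […]) for 30 min. cAMP read by HTRF (665/620 nm).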
% is scaled to controls: 0 for no effect and ±100 for the full control effect.

CCN=c1cc2oc3cc(NCC)c(C)cc3c(-c3ccccc3C(=O)OCC)c-2cc1C
inactive: Potency [1] | Potency [6] | Potency [7] | Potency [11]
inactive and 27.3 µM (active): Potency [2]
active: Potency [3] 12.3 µM and 7.76 µM | Potency [4] 17.3 µM and 21.9 µM | Potency [5] 38.8 µM and 30.9 µM | Potency [8] 40.6 µM and 40.8 µM | Potency [9] 20.4 µM and 40.8 µM | Potency [10] 45.6 µM | Potency [12] 5.47 µM and 19.5 µM | Potency [13] 19.4 µM and 19.5 µM | Potency [14] 34.4 µM

Cc1ccc(O)cc1
inactive: Potency [1] | Potency [2] | Potency [3] | Potency [4] | Potency [5] | Potency [6] | Potency [7] | Potency [8] | Potency [9] | Potency [10] | Potency [11] | Potency [12] | Potency [13] | Potency [15] | Potency [16] | Potency [17] | Potency [14]

CCCc1c(OCCCCc2nn[nH]n2)ccc(C(C)=O)c1O
inactive: Potency [1] | Potency [2] | Potency [3] | Potency [4] | Potency [5] | Potency [6] | Potency [7] | Potency [8] | Potency [9] | Potency [10] | Potency [11] | Potency [12] | Potency [13] | Potency [18] | Potency [14]

CC(C)=CCC/C(C)=C/CO
inactive: Potency [1] | Potency [2] | Potency [3] | Potency [4] | Potency [5] | Potency [6] | Potency [7] | Potency [8] | Potency [9] | Potency [10] | Potency [19] | Potency [15] | Potency [16] | Potency [17] | Potency [20] | Potency [14]

C[C@]12CCC(=O)C=C1CC[C@@H]1[C@@H]2C(=O)C[C@@]2(C)[C@H]1CC[C@]2(O)C(=O)CO
inactive: Potency [1] | Potency [2] | Potency [3] | Potency [4] | Potency [5] | Potency [6] | Potency [7] | Potency [9] | Potency [10] | Potency [19] | Potency [15] | Potency [17] | Potency [20] | Potency [14]
408 nM (active) and inactive: Potency [8]

CC(O)COCC(C)O (stereo not drawn)
inactive: Potency [1] | Potency [2] | Potency [3] | Potency [4] | Potency [5] | Potency [6] | Potency [7] | Potency [8] | Potency [9] | Potency [10] | Potency [11] | Potency [12] | Potency [13] | Potency [16] | Potency [18] | Potency [20] | Potency [14]

CCCCC(CC)COC(=O)CCCCC(=O)OCC(CC)CCCC (stereo not drawn)
inactive: Potency [1] | Potency [2] | Potency [3] | Potency [4] | Potency [5] | Potency [6] | Potency [7] | Potency [8] | Potency [9] | Potency [10] | Potency [11] | Potency [12] | Potency [13] | Potency [15] | Potency [16] | Potency [18] | Potency [17] | Potency [20] | Potency [14]

CCCCCC1C(=O)CCC1CC(=O)OC (stereo not drawn)
inactive: Potency [1] | Potency [2] | Potency [3] | Potency [4] | Potency [5] | Potency [6] | Potency [7] | Potency [8] | Potency [9] | Potency [10] | Potency [11] | Potency [12] | Potency [13] | Potency [15] | Potency [16] | Potency [18] | Potency [17] | Potency [20] | Potency [14]

CC(C)Cc1ccc(C(C)C(=O)O)cc1 (stereo not drawn)
inactive: Potency [1] | Potency [2] | Potency [3] | Potency [4] | Potency [5] | Potency [6] | Potency [7] | Potency [8] | Potency [9] | Potency [10] | Potency [19] | Potency [16] | Potency [18] | Potency [17] | Potency [20] | Potency [14]

O=C(O)c1cn(-c2ccc(F)cc2)c2cc(N3CCNCC3)c(F)cc2c1=O
inactive: Potency [1] | Potency [2] | Potency [3] | Potency [4] | Potency [5] | Potency [6] | Potency [7] | Potency [8] | Potency [9] | Potency [10] | Potency [19] | activity change, negative = inhibition [18] 3.86% [at 19 µM] | Potency [14]

CC(C)CCCCCCCOC(=O)CCCCC(=O)OCCCCCCCC(C)C
inactive: Potency [1] | Potency [2] | Potency [3] | Potency [4] | Potency [5] | Potency [6] | Potency [7] | Potency [8] | Potency [9] | Potency [19] | Potency [11] | Potency [13] | Potency [15] | Potency [18] | Potency [20]

CC1Cc2ccccc2N1NC(=O)c1ccc(Cl)c(S(N)(=O)=O)c1 (stereo not drawn)
inactive: Potency [1] | Potency [2] | Potency [3] | Potency [4] | Potency [5] | Potency [6] | Potency [7] | Potency [8] | Potency [9] | Potency [19] | Potency [15] | Potency [16] | Potency [18] | Potency [17] | Potency [20] | Potency [14]

CCCNC(=O)NS(=O)(=O)c1ccc(Cl)cc1
inactive: Potency [1] | Potency [2] | Potency [3] | Potency [4] | Potency [5] | Potency [6] | Potency [7] | Potency [8] | Potency [19] | Potency [15] | Potency [16] | Potency [18] | Potency [17] | Potency [20]

CCCCOC(=O)CCCCCCCCC(=O)OCCCC
inactive: Potency [1] | Potency [2] | Potency [3] | Potency [4] | Potency [5] | Potency [6] | Potency [7] | Potency [8] | Potency [10] | Potency [19] | Potency [11] | Potency [12] | Potency [13] | Potency [15] | Potency [20] | Potency [14]

CC(=O)c1ccccc1
inactive: Potency [1] | Potency [2] | Potency [3] | Potency [4] | Potency [5] | Potency [6] | Potency [7] | Potency [8] | Potency [10] | Potency [19] | Potency [11] | Potency [12] | Potency [13] | Potency [15] | Potency [16] | Potency [18] | Potency [20]

Cc1ccccc1C(OCCN(C)C)c1ccccc1 (stereo not drawn)
inactive: Potency [1] | Potency [2] | Potency [3] | Potency [4] | Potency [5] | Potency [6] | Potency [7] | Potency [8] | Potency [9] | Potency [15] | Potency [16] | Potency [18] | Potency [20] | Potency [14]

Reference: PubChem BioAssay (Tox21)
